Legend:
Assay in all cases: log2 ratio of Biotin-Ahx-Ub-VS probe labelling (fragment/DMSO); higher = less target engagement (more negative = stronger competition), active = hit call of the paper (q ≤ 0.05, log2 ratio ≤ -1)
Settings in all cases: compound concentration: 200 uM; treatment time: 3 h
[1] = biological target: USP16 (UniProt Q9Y5T5)
Outline: (§1)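 Average log2 ratios of fragment over vehicle were obtained by unpaired t-test from global-median-normalised Spectronaut label-free quantities. Proteins with ≥2 unique peptides were included. HEK293T lysate (495 µg per sample) was treated in triplicate with fragment at 200 µM or vehicle for 3 h, then with Biotin-Ahx-Ub-VS at 0.5 µM final for 1 h, and labelled DUBs were NeutrAvidin-enriched and run by diaPASEF LC-MS/MS.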

[2] = biological target: T1, USP19 (UniProt O94966)
T1 sequence (whole entry): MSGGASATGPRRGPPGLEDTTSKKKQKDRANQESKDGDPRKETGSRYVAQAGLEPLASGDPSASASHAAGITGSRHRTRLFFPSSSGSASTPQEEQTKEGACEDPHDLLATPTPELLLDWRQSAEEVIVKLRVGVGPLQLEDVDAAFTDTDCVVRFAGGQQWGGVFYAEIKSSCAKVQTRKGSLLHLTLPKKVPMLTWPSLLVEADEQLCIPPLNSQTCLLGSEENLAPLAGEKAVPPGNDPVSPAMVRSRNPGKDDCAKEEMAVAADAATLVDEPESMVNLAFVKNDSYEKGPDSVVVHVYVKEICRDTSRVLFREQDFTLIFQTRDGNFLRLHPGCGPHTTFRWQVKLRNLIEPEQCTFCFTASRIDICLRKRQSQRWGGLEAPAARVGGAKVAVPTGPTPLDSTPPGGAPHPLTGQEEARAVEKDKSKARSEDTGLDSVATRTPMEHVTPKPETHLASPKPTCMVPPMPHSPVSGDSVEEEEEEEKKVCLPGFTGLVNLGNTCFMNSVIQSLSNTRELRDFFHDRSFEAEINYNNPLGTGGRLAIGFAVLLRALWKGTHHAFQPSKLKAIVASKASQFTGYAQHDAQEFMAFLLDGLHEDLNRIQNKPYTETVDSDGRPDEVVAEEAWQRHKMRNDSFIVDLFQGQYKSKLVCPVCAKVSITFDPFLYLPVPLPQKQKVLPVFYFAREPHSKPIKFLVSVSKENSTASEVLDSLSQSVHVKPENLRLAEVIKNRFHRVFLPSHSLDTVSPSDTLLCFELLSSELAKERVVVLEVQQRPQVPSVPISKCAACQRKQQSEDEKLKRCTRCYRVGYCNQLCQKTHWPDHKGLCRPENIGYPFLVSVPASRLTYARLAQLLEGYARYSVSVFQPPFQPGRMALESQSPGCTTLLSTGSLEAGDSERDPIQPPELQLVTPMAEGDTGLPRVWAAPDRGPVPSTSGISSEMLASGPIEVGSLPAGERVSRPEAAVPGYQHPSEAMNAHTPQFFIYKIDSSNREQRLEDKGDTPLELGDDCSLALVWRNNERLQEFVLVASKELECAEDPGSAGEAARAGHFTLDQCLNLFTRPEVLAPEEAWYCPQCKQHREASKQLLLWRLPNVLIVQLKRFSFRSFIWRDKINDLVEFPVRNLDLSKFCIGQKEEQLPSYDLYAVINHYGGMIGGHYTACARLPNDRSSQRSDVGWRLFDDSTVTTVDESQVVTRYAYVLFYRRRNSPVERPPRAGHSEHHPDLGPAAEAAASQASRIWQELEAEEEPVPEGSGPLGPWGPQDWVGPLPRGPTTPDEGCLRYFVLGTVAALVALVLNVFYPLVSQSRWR
Outline: as §1

[3] = biological target: USP24 (UniProt Q9UPU5)
Outline: as §1

[4] = biological target: T2, USP25 (UniProt Q9UHP3)
T2 sequence (whole entry): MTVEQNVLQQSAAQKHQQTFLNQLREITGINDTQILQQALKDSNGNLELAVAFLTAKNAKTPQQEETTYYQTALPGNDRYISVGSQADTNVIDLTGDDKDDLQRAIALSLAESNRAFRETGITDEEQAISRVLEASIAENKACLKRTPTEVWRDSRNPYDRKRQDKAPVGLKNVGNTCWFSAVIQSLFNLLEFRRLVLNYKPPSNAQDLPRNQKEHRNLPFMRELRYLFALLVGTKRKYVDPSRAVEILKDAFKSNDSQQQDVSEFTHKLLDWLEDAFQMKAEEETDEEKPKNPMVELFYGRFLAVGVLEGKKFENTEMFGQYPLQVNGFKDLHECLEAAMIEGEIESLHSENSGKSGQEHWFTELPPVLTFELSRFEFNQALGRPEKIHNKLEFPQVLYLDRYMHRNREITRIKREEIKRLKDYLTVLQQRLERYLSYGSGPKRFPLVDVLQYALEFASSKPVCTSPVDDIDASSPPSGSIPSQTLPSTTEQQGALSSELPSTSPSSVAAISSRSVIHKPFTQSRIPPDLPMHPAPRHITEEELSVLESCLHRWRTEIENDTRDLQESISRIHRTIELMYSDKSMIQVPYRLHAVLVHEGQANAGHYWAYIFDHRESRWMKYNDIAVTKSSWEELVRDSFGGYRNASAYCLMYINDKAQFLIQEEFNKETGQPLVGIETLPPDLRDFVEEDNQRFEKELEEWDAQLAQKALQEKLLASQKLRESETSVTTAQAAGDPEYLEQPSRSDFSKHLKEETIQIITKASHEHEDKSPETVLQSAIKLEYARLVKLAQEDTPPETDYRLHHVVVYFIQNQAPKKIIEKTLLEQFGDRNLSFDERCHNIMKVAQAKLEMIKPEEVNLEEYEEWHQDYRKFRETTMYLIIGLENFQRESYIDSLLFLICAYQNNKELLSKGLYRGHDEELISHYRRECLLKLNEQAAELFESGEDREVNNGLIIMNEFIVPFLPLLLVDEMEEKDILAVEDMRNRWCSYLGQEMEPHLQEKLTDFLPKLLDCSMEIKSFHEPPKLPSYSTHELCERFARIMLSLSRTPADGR
Outline: as §1

[5] = biological target: T3, USP28 (UniProt Q96RU2)
T3 sequence (whole entry): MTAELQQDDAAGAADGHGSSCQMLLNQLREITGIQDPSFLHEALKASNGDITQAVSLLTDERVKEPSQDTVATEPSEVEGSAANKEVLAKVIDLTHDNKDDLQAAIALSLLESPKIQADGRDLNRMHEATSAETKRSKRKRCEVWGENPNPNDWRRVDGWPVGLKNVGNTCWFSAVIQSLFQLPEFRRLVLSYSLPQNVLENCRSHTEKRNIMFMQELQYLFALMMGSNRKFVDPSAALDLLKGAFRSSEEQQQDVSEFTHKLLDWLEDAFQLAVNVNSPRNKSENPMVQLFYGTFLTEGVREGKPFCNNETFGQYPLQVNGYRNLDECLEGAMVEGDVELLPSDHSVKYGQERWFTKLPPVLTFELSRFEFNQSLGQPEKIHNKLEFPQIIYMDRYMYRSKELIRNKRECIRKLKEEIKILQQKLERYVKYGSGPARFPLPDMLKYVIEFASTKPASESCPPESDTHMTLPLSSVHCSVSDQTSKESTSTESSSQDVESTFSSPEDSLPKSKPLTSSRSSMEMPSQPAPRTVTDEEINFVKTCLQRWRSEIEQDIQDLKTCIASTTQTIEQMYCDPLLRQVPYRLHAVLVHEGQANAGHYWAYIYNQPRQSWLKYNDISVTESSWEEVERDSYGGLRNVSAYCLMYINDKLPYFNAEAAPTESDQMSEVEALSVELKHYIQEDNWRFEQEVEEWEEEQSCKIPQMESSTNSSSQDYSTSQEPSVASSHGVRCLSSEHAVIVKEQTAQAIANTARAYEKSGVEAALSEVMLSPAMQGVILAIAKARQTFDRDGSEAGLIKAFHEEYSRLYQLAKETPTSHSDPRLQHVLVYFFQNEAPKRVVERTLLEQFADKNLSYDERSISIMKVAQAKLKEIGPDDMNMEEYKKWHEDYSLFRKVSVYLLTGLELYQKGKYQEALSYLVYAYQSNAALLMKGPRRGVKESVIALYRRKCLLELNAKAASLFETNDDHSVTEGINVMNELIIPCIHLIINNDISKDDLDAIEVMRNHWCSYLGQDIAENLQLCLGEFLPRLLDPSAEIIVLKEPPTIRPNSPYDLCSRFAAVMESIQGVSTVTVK
Outline: as §1

Measured: log2 ratio of Biotin-Ahx-Ub-VS probe labelling

Chain of USP16 (Q9Y5T5 whole entry, looked up, the tested form may be a part): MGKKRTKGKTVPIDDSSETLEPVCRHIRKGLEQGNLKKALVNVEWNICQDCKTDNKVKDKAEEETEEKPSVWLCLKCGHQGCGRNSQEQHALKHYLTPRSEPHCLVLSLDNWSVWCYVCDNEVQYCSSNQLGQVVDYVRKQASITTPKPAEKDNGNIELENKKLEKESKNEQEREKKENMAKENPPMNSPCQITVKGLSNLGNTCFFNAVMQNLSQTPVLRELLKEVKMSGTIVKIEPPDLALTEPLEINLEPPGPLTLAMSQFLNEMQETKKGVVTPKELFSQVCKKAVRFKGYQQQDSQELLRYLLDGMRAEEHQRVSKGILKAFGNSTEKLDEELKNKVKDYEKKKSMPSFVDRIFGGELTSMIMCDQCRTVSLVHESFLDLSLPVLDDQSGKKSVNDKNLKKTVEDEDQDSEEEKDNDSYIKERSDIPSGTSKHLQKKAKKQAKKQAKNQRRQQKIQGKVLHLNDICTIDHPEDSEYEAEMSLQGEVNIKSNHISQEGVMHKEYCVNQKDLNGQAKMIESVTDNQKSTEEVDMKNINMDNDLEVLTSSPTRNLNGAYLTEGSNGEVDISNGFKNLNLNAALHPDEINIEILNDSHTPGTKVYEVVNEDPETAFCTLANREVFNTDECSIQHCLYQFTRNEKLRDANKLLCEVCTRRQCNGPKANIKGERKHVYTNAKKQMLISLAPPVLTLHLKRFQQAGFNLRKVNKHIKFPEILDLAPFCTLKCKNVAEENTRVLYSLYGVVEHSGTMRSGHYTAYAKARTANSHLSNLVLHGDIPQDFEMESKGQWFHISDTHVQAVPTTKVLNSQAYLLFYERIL
Chain of USP24 (Q9UPU5 whole entry): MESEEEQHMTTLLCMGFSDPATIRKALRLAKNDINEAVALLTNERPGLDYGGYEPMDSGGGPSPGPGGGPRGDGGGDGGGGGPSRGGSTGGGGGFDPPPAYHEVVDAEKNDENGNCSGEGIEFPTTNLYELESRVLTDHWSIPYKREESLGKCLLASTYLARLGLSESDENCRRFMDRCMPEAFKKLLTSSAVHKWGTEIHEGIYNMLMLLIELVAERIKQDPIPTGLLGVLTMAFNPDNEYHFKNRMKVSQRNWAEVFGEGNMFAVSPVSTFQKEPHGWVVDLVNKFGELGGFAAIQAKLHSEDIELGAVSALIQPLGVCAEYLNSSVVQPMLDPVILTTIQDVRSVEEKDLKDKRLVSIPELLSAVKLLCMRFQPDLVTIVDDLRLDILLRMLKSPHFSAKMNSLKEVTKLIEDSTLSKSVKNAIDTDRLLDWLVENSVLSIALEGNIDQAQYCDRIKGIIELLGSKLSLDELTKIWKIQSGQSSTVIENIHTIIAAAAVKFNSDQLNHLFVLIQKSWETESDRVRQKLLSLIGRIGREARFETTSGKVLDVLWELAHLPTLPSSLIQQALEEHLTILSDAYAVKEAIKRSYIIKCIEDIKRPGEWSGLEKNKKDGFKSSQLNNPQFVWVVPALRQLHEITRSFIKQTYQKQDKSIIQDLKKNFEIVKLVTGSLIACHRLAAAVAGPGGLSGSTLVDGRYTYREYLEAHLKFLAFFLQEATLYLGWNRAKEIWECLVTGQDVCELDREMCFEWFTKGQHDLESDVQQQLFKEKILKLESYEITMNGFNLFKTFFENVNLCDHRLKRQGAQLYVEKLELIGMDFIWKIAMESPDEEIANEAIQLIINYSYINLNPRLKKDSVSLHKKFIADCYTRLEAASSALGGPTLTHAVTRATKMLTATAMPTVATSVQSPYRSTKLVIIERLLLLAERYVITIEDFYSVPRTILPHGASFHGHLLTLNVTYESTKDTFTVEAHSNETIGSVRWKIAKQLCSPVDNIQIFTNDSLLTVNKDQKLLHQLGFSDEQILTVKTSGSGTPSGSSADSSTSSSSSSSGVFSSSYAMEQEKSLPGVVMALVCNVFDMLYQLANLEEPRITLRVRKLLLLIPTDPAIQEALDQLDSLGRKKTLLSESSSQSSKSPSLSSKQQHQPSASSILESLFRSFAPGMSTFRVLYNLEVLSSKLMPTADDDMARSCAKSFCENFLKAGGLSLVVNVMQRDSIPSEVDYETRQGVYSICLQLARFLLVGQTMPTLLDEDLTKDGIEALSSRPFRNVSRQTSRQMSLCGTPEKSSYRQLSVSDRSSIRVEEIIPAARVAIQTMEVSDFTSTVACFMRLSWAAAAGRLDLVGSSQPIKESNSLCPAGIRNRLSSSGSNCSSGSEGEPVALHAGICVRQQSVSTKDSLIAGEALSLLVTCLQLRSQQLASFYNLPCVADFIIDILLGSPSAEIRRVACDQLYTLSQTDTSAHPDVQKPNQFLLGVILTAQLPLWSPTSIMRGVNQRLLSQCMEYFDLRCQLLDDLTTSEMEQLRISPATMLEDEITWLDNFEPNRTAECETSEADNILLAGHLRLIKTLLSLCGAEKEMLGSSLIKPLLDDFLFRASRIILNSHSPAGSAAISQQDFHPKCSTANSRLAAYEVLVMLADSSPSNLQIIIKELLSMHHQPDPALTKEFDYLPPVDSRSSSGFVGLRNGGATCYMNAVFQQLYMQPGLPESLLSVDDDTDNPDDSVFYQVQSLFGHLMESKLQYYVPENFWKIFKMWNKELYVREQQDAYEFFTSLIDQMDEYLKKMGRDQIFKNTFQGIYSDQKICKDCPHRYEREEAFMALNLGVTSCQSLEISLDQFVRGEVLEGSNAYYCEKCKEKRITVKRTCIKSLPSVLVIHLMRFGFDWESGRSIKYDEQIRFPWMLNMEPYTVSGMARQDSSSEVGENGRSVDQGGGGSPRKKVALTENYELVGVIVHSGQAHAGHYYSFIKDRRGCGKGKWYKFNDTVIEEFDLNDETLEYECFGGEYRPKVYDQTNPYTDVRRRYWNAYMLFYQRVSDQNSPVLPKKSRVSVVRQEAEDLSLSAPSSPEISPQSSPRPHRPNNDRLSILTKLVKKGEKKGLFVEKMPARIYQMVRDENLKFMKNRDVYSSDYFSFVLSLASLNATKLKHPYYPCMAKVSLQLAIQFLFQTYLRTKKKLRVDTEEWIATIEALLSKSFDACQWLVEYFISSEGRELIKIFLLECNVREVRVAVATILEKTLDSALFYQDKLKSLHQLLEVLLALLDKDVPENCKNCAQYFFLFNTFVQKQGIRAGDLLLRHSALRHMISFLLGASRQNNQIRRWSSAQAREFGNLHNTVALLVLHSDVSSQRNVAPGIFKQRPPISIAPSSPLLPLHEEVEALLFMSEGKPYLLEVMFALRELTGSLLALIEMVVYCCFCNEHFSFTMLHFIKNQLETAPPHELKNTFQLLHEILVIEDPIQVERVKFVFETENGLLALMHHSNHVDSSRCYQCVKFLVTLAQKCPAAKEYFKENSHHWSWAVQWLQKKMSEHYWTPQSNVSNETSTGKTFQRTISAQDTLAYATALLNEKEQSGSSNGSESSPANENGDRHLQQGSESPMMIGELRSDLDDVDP

O=C(CCl)N1CCC(c2noc3cc(F)ccc23)CC1
inactive: [1] -0.65 | [2] -0.49 | [3] -0.986 | [4] -0.302 | [5] -0.607
